An excerpt weighted towards active compounds, which were near 2.7% of everything screened.
ATXN2 expr inh: reduces ATXN2 reporter expression in HEK-293 cells. HEK-293 ATXN2-luciferase reporter, luminescence, 24 h. Potency, µM (highest dose often 57 µM), usual class: inhibitors. actives 0.72% (n = 360,000). AID 1745845; also: nearly all actives have a fitted effect of over 55% in size
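ATXN2-luciferase reporter cells (luciferase flanked by upstream and downstream ATXN2 gene portions) were treated 24 h at 37 °C with compounds at up to 57 uM. SteadyGlo luminescence gave expression; GF-AFC fluorescence gave viability.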
TGFb inhibitor: blocks TGF-b signaling; HepG2 CAGA-GFP TGF-b/SMAD3 reporter, GFP fluorescence, 18 h; TGF-beta stimulated, 500 pg/mL final; Potency, µM (doses to about 46.1 µM), actives largely listed as inhibitors; actives 1.2% (n = 410,000); AID 588855; also: nearly all actives have a fitted effect of over 65% in size
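HEPG2 CAGA-GFP, 1000 cells/well; 2 h settle, 37 C; cpd via pin tool; TGF-b 500 pg/mL final; 18 h, 37 C; GFP imaging ex488/em500-530; %Activity normalised to -TGF-b and +DMSO controls; CRC fit, curve class.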
HepG2 tox: HepG2 cytotoxicity, counter-screen for TGF-b inhibitors; actives 0.76% (n = 410,000); Potency, µM (doses to about 46.1 µM), usual class: cytotoxic; HepG2 CAGA-GFP viability, ATP luminescence, 18 h
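CellTiter-Glo luminescence gave cytotoxicity after 18 hours at 37 degrees C. The cells were HepG2 CAGA-GFP in 1% FBS DMEM, stimulated with 500 pg/mL TGF-beta after compound addition. %Activity was normalised to no-cell wells (complete cell-killing) and DMSO (no toxicity), and curves were fitted and classified.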
S2 tox: cell viability loss in ATXN counter-screen; AID 651635; S2 cells (HEK-293 line with an ATXN2-luciferase reporter) viability, CellTiter-Fluor protease fluorescence, 24 h; actives 0.49% (n = 400,000); Potency, µM (series often up to 56.7 µM), hits mostly cytotoxic; also: nearly all actives have a fitted effect of over 40% in size
ALOX12 inh: inhibitors of human 12S-lipoxygenase ALOX12 | P18054 | purified 12hLO, xylenol orange hydroperoxide absorbance | Potency, µM (highest dose often 108 µM), usual class: inhibitors | actives 1.1% (n = 580,000) | AID 1671190
Target sequence (P18054 whole entry, looked up): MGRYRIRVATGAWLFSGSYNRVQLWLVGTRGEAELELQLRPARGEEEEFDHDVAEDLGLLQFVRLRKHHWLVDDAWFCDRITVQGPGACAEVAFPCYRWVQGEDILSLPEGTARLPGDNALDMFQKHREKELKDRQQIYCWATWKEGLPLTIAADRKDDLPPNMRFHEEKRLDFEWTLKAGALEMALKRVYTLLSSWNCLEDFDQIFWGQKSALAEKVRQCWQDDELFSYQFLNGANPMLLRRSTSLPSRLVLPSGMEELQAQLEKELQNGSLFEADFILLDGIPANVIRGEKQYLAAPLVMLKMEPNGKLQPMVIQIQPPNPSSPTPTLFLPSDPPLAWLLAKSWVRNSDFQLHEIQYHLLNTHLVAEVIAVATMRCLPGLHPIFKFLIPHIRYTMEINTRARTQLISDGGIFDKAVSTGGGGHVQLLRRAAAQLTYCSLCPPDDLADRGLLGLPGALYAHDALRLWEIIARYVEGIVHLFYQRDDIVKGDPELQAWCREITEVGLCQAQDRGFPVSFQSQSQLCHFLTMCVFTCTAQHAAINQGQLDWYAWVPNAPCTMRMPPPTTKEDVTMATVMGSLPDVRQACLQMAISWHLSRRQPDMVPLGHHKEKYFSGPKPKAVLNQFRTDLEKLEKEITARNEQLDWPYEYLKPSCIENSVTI
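Hydroperoxide product was detected by ferrous iron/xylenol orange as the 573 to 405 nm absorbance ratio. Arachidonic acid at 40 uM (final) was turned over for 30 min at room temperature by 150 nM human 12hLO, pH 7.0 Hepes buffer, after 15 min compound preincubation.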
Numbers stand for hits; ! = not active in a repeat. Calls follow the shape of the dose curve; as a rule, active = well fitted curve in the direction sought with a large enough effect; inconclusive = small, poorly fitted or top-dose-only effect, or another doubt; inactive = no such curve, though single readings can be large; an effect the other way counts as inactive or inconclusive.

For COc1ccc(C2=C(O)C(=O)N(c3ccc(OC)cc3)C2c2cccc(Br)c2)cc1 (configuration not stated) the results were ALOX12 inh inactive.
Screening CCCCCCCCCCCCCCCC[N+](C)(C)Cc1ccccc1 returned ATXN2 expr inh 31.6µM, S2 tox 35.5µM and ALOX12 inh inconclusive.
For Cc1ccc(S(=O)(=O)/N=C2/NC(=O)/C(=C/c3cc([N+](=O)[O-])ccc3O)S2)cc1 the results were ATXN2 expr inh inactive, TGFb inhibitor inactive, HepG2 tox inactive, S2 tox inactive and ALOX12 inh 10µM.
`COc1cccc(CC(=O)OC(C)C(=O)NCc2ccc3c(c2)OCO3)c1` (configuration not stated) gave ATXN2 expr inh inactive, TGFb inhibitor inactive, HepG2 tox inactive, S2 tox inactive and ALOX12 inh inactive.
CN1C[C@H](NC2CCOCC2)CCC[C@@H](C(=O)NCc2cc(F)cc(F)c2)CC1=O was read as ALOX12 inh inactive.
Screening N#Cc1ccc(-c2ccc(OCC(=O)c3ccc4c(c3)OCCO4)cc2)cc1 returned ALOX12 inh inactive.
For COCCN(CCOC)Cc1cc(=O)oc2cc(C)c(C)cc12 the results were ATXN2 expr inh inactive, TGFb inhibitor inactive, HepG2 tox inactive, S2 tox inactive and ALOX12 inh 14µM.
For CCOC(=O)COc1ccc2c(=O)c(-c3ccc(OC)c(OC)c3)coc2c1 the results were ALOX12 inh inactive.
For O=C(NCCc1ccccc1)Nc1cccc(CN2CCOC2=O)c1 the results were ALOX12 inh inactive.
For CNc1n[nH]c(=S)s1 the results were ATXN2 expr inh inactive, TGFb inhibitor inactive, HepG2 tox inactive, S2 tox inactive and ALOX12 inh 22.4µM.
`Cc1ccc(C(=O)NC2CC2)cc1S(=O)(=O)N1CCCC1` gave ALOX12 inh inactive.
`COC(=O)c1cccc(N2C(=O)C[C@](Sc3ccc(OC)cc3)(C(=O)N3CCN(c4ncccn4)CC3)[C@H]2c2ccc(OC)cc2)c1` gave ALOX12 inh inactive.
`CC(=O)c1cccc(NC(=S)NC(=O)c2cccc(C)c2)c1` gave ATXN2 expr inh inactive, TGFb inhibitor inactive, HepG2 tox inactive, S2 tox inactive and ALOX12 inh 31.6µM.
Screening N#Cc1ccc(C(=O)/C=C/c2ccsc2)cc1 returned ALOX12 inh inactive.
Screening O=C(COC(=O)c1cc([N+](=O)[O-])ccc1Cl)c1cc2ccccc2o1 returned ALOX12 inh 40µM.
`Cc1cc(C(=O)NC(C)c2ccc3c(c2)OCO3)cs1` (configuration not stated) gave ATXN2 expr inh inactive, TGFb inhibitor inactive, HepG2 tox inactive, S2 tox inactive and ALOX12 inh inactive.
Screening COc1cc2c(cc1OC)C(c1ccc(-c3cc(Cl)ccc3Cl)o1)=NCC2 returned ATXN2 expr inh inconclusive, TGFb inhibitor inactive, HepG2 tox inactive and S2 tox inconclusive.
For Cc1ccc(C(=O)N2CCC3(CC2)NC(=O)N(c2ccc(F)cc2)N3)s1 the results were ALOX12 inh 2µM.
Screening CCCn1c(=O)c2ccccc2n2c(=S)[nH]nc12 returned ATXN2 expr inh inactive, TGFb inhibitor inactive, HepG2 tox inactive, S2 tox inactive and ALOX12 inh inactive.
`Cc1ccc(-c2[nH]ncc2/C=N/n2c(COc3ccccc3)nc3ccccc3c2=O)cc1` gave ATXN2 expr inh inconclusive, TGFb inhibitor 10µM, HepG2 tox 14.1µM and ALOX12 inh inactive.
COc1cc(NC(=O)N2CCOc3ccc(Cl)cc32)cc(OC)c1OC was read as ALOX12 inh inactive.
`O=C(CNc1ccc2ccccc2c1)N/N=C/c1ccc([N+](=O)[O-])o1` gave ATXN2 expr inh inactive, TGFb inhibitor 8.9µM, HepG2 tox 7.9µM, S2 tox inconclusive and ALOX12 inh inactive.
Screening CC(C)CC(=O)NC(Nc1ccccc1F)C(Cl)(Cl)Cl (configuration not stated) returned ATXN2 expr inh inactive, TGFb inhibitor inactive, HepG2 tox inactive, S2 tox inactive and ALOX12 inh inactive.
For C/C(=N\NC(=S)NC(C)C)c1ccccc1OC(F)F the results were ATXN2 expr inh inactive, TGFb inhibitor inactive, HepG2 tox inactive, S2 tox inactive and ALOX12 inh inactive.
CC(=O)Nc1ccc(Sc2ccc([N+](=O)[O-])o2)cc1 was read as ATXN2 expr inh inconclusive, TGFb inhibitor inconclusive, HepG2 tox 20µM, S2 tox inconclusive and ALOX12 inh inconclusive.
Screening C=CCN1C(=O)/C(=C/c2ccc(OC(C)=O)c(OCC)c2[N+](=O)[O-])SC1=S returned ATXN2 expr inh inconclusive, TGFb inhibitor 7.08µM, HepG2 tox inactive and ALOX12 inh inconclusive.
COc1cccc(CCC(=O)N2CCC3(CC2)NC(=O)N(c2ccccc2)N3)c1 was read as ALOX12 inh 2.51µM.
COc1ccc(/C=C/c2cc(C(=O)O)c3ccccc3n2)cc1 was read as ATXN2 expr inh 2.2µM, TGFb inhibitor inactive, HepG2 tox inactive, S2 tox inactive and ALOX12 inh inconclusive.
`Cc1cccnc1NC(=O)CN1C(=O)COc2ccc(Cl)cc21` gave TGFb inhibitor inactive, HepG2 tox inactive, S2 tox inactive and ALOX12 inh 13µM.
Screening CN1C(=O)[C@@H]2C[C@@H](CN2C2CCC2)Oc2ccccc21 returned ALOX12 inh inactive.
`Cc1ccc(-n2ncc(C(=O)NCCN3CCC(Cc4ccccc4)CC3)c2C2CCN(C(=O)OC(C)(C)C)CC2)cc1` gave TGFb inhibitor inconclusive, HepG2 tox 13µM and ALOX12 inh inconclusive.
`C/C(=N/Nc1ccc(S(N)(=O)=O)cc1[N+](=O)[O-])c1cccc(Br)c1` gave ALOX12 inh inactive.
CCCCCCn1c(=O)n2n(c1=O)[C@@H]1CN(S(=O)(=O)c3ccc(C)cc3)C[C@]1(O)[C@@H](OC(=O)NC1CCCC1)C2 was read as ATXN2 expr inh inconclusive, TGFb inhibitor 11.2µM, HepG2 tox inactive and ALOX12 inh inconclusive.
Cc1cc(C)c(Nc2n[nH]c(=S)s2)cc1C was read as TGFb inhibitor inactive, HepG2 tox inactive, S2 tox inactive and ALOX12 inh 28.2µM.
For Cc1cc(NC(=O)N(Cc2ccco2)C2CCCC2)no1 the results were ALOX12 inh inactive.
